# ± gives the standard deviation of the averaged measurements.
# Assays:
# DLD1 [1] = experiment: cell viability (CellTiter-Glo) relative to plate median (fraction of plate median); higher = more viable cells; settings: 5 µM; treatment time 24 h; reporter: 7TFP
# Method in brief: (§1)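 Per-well firefly luciferase or CellTiterGlo luminescence, normalised to the plate median, is what is reported. It was measured in colorectal cancer cells with stable lentiviral TCF/Wnt firefly luciferase reporters after a 24 h treatment with library compounds at a final 5 µM. The mean of two independent replicates is given.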
# HCT116 = experiment: as above; settings: 5 µM; treatment time 24 h; reporter: TCF4/Wnt
# Method in brief: as §1
# SW480 [2] = experiment: as above; settings: 5 µM; treatment time 24 h; reporter: 7TFP
# Method in brief: as §1
# DLD1 [3] = experiment: TCF/Wnt firefly luciferase reporter signal relative to plate median (fraction of plate median); higher = higher Wnt reporter signal; settings: 5 µM; treatment time 24 h; reporter: 7TFP
# Method in brief: as §1
# SW480 [4] = experiment: as above; settings: 5 µM; treatment time 24 h; reporter: 7TFP
# Method in brief: as §1
Compound,cell viability (DLD1 [1]),cell viability (HCT116),cell viability (SW480 [2]),TCF/Wnt firefly luciferase reporter signal (DLD1 [3]),TCF/Wnt firefly luciferase reporter signal (SW480 [4])
NCCCC[C@H](N[C@@H](CCc1ccccc1)C(=O)O)C(=O)N1CCC[C@H]1C(=O)O,1.03 ± 0.05,1.01 ± 0.07,1.003 ± 0.0099,0.9065 ± 0.00071,0.827 ± 0.069
CC1(C)CC[C@]2(C(=O)O)[C@H](O)C[C@]3(C)C(=CC[C@@H]4[C@@]5(C)CC[C@H](O)C(C)(C)[C@@H]5CC[C@]43C)[C@H]2C1,0.9085 ± 0.0035,0.94 ± 0.16,0.9525 ± 0.0092,0.919 ± 0.033,0.999 ± 0.016
CN1CCC[C@@H]1Cc1c[nH]c2ccc(CCS(=O)(=O)c3ccccc3)cc12,0.943 ± 0.028,1.05 ± 0.12,0.956 ± 0.023,0.945 ± 0.18,1.04 ± 0.063
C=C[C@@H](C1=CC(=O)C(OC)=C(OC)C1=O)c1ccccc1,0.903 ± 0.0057,0.856 ± 0.11,1.08 ± 0.014,0.712 ± 0.033,0.907 ± 0.023
C#CC1(O)CC[C@H]2[C@@H]3CCC4=CC(=O)CC[C@@H]4[C@H]3CC[C@@]21CC (mixture of isomers),0.925 ± 0.0014,0.875 ± 0.018,0.957 ± 0.026,1.14 ± 0.028,1.14 ± 0.035
CO/N=C1\CN(c2nc3c(cc2F)c(=O)c(C(=O)O)cn3C2CC2)CC1CN (stereo not given),1.04 ± 0.06,1.09 ± 0.057,0.995 ± 0.021,0.971 ± 0.11,1.06 ± 0.042
Nc1ccc(C(=O)O)c(O)c1,1.01 ± 0.021,1.06 ± 0.11,0.989 ± 0.013,1.04 ± 0.057,1.06 ± 0.1
COc1ccc2c(c1)OC/C(=C/c1ccc(OC)c(OC)c1)C2=O,0.936 ± 0.028,0.989 ± 0.086,0.966 ± 0.028,0.92 ± 0.021,0.972 ± 0.083
CC(C)CCCC(C)C1CCC2C3CCC4CCCCC4(C)C3CCC12C (stereo not given),1,0.997 ± 0.033,0.9585 ± 0.00071,0.94 ± 0.042,1.02 ± 0.014
OC1=Cc2c(O)cc(O)cc2OC1(O)c1ccc(O)c(O)c1 (stereo not given),0.963 ± 0.053,1.07 ± 0.17,0.943 ± 0.044,0.923 ± 0.07,0.9795 ± 0.0021
CC(C)OC(=O)C(C)(C)Oc1ccc(C(=O)c2ccc(Cl)cc2)cc1,1.08 ± 0.071,1.045 ± 0.0071,1.04,0.917 ± 0.14,0.939 ± 0.015
CN1[C@@H]2CC[C@H]1C[C@@H](OC(c1ccccc1)c1ccccc1)C2,1.03 ± 0.014,1.12 ± 0.014,1.05 ± 0.05,0.929 ± 0.16,0.982 ± 0.12
CCOc1cccc(C(=O)c2ccc(O)c(O)c2O)c1,1.03,1.085 ± 0.0071,1.07 ± 0.021,1.04 ± 0.088,0.932 ± 0.019
NC(=O)NC(=O)Cc1ccccc1,1.02 ± 0.014,1.16 ± 0.035,1.02 ± 0.037,1.12 ± 0.064,0.94 ± 0.08
CN(C(=O)C(Cl)Cl)c1ccc(OC(=O)c2ccco2)cc1,0.95 ± 0.0014,0.879 ± 0.2,1.03 ± 0.021,0.833 ± 0.14,0.934 ± 0.043
COc1cc(OC)cc(OC)c1,1.03 ± 0.028,1.02 ± 0.028,1.015 ± 0.0071,1.13 ± 0.028,1.1 ± 0.11
CC(=O)N[C@@H](CS)C(=O)O,0.994 ± 0.037,0.988 ± 0.12,0.993 ± 0.0042,1.1 ± 0.14,1.07 ± 0.16
O=C(O)[C@H](O)[C@@](O)(Cc1ccc(O)cc1)C(=O)O,0.954 ± 0.08,0.962 ± 0.082,0.955 ± 0.021,1.005 ± 0.0071,0.923 ± 0.11
O=C1NS(=O)(=O)c2ccccc21,0.973 ± 0.052,1.1 ± 0.085,1.03 ± 0.044,1.1 ± 0.042,0.96 ± 0.14
CCC(=O)C1(C)OC1C(C)CC(C)C1OC(=O)CC2(O)CC=C(C)C(O2)/C(C)=C/CCCC(OC2CC(OC(N)=O)C(O)C(C)O2)/C=C/C(C)C(O)C1C (stereo not given) [Irumamycin],1.07 ± 0.099,1.04 ± 0.035,1 ± 0.025,1.07 ± 0.078,1.02 ± 0.034
CCCCCC(=O)O[C@]1(C(C)=O)CC[C@H]2[C@@H]3CCC4=CC(=O)CC[C@]4(C)[C@H]3CC[C@@]21C,0.993 ± 0.0099,1.04 ± 0.057,0.972 ± 0.018,0.979 ± 0.087,1.04 ± 0.021
CC(=O)O[C@@H]1C[C@@]2(C)C(CC[C@@H]2C(C)=O)C2CCC3=CC(=O)CC[C@]3(C)C21 (stereo not given in full),0.943 ± 0.019,1.09 ± 0.042,0.976 ± 0.024,1.02 ± 0.031,0.965 ± 0.033
C[C@]12C=CC(=O)C=C1CC[C@@H]1[C@@H]2C(=O)C[C@@]2(C)[C@H]1CC[C@]2(O)C(=O)CO,1 ± 0.085,1.125 ± 0.0071,1.07 ± 0.057,1.035 ± 0.0071,0.91 ± 0.17
C[C@H]1[C@H]2CC[C@H]3[C@@H]4CC=C5C[C@@H](N(C)C)CC[C@]5(C)[C@H]4CC[C@]23CN1C,0.896 ± 0.0042,0.783 ± 0.14,0.984 ± 0.021,0.9855 ± 0.00071,1.05
CC(=O)O[C@H]1CC[C@]2(C)C3=C(CC[C@H]2C1(C)C)[C@]1(C)CC[C@H]([C@H](C)CCC=C(C)C)[C@@]1(C)CC3,0.966 ± 0.036,0.957 ± 0.055,0.953 ± 0.034,0.9 ± 0.098,0.958 ± 0.1
CN1C(C)(C)CCCC1(C)C,0.993 ± 0.0099,0.939 ± 0.13,1.02 ± 0.059,0.982 ± 0.011,1 ± 0.025
CC(C)C[C@H](NC(=O)[C@@H]1CCCN1)C(=O)N1CCNC(=O)C1=O [Prolyl-leucyl-diketopiperazine],1.02 ± 0.035,0.993 ± 0.011,0.984 ± 0.0042,1.04 ± 0.13,1.025 ± 0.0071
C=CC[C@@H]1/C=C(\C)C[C@H](C)C[C@H](OC)[C@H]2O[C@@](O)(C(=O)C(=O)N3CCCC[C@H]3C(=O)O[C@H](/C(C)=C/[C@@H]3CC[C@@H](O)[C@H](OC)C3)[C@H](C)[C@@H](O)CC1=O)[C@H](C)C[C@@H]2OC,1.02 ± 0.22,1.05 ± 0.014,1.1 ± 0.021,1.08 ± 0.042,0.98 ± 0.0057

# From the supplement of paper PMC6522484
